Structures are written as SMILES. In all, about 52,000 compounds went through this assay and about 4,300 (8.3%) were called active. No stated cut-off is given here; in the data, active means survival mostly below about 52% (no sharp cut-off); inactive means mostly above about 56%. What follows is part of a selection rich in actives, with near analogues and random picks from the rest.

The test system of the assay is DeltatarO mutant. Briefly: growth inhibition of S. aureus wild type versus tarO mutant, primary screen, teichoic acid synthesis inhibitors, RN4220, OD600 (AID 463173). The settings on record: OD600, 18 h, stronger effect = lower value, screened at 18.75 µg/mL (by protocol).
For `O=C1Nc2nc(=O)nc3[nH]c(=O)nc(n23)N1`, the survival is 97% (inactive).

As for `CCCCCSc1nc2sc3c(c2c(=O)n1-c1ccc(OC)cc1)CCN(C(C)=O)C3`, the survival is -18% (active).

Take `COc1ccc(CNC(=O)C2CCN(c3nc4ccccc4[nH]3)CC2)cc1OC`: the survival was 55% (inactive).

On to `O=C(Cc1ccccc1)NC1CCS(=O)(=O)C1` (configuration not stated), for which the survival is 97% (inactive).

For `COC(=O)c1cccc(Nc2c(-c3ccc(OC)cc3)nc3nc[nH]n23)c1`, the survival is 64% (inactive).

For `COc1ccc(CCNC(=O)Cn2cc(C(=O)c3ccc(Cl)cc3)c(=O)c3ccc(C)nc32)cc1OC`, the survival was 79% (inactive).

Consider `CCN1CCSc2ccc(C(=O)NC(C)c3ccccc3)cc21` (configuration not stated), for which the survival was 66% (inactive).

With `CCN(CC)c1ccc2cc(C(=O)Nc3cccc(OC)c3)c(=O)oc2c1`, the survival is 75% (inactive).

As to `COc1ccc(-c2nc(CSc3nncn4c3cc3oc(C)cc34)c(C)o2)cc1`, the survival is 56% (inactive).

Regarding `CC1=C(C(=O)NCc2cccc(F)c2)C2(CCCCCC2)OC1=O`, the survival was 55% (inactive).

On to `COc1ccc(NC(=O)CCc2nnc3n(Cc4ccc(C)cc4)c(=O)c4ccccc4n23)cc1`, for which the survival is 59% (inactive).

With `CC1=C(C(=O)Nc2ccccc2C)C(c2ccccc2O)NC(=S)N1` (configuration not stated), the survival is 103% (inactive).

Consider `CCN(Cc1ccccc1)S(=O)(=O)c1ccc(F)c(C(=O)Nc2ccc(C(C)C)cc2)c1`, for which the survival was 101% (inactive).

As for `Cc1nc2nc(NCc3ccccc3Cl)[nH]n2c(=O)c1Cc1ccccc1`, the survival was 83% (inactive).

In the case of `CCOC(=O)c1cccc(NC(=O)CCS(=O)(=O)c2ccc(Br)s2)c1`, the survival was 71% (inactive).

In the case of `CS(=O)(=O)c1ncc(N(Cc2ccco2)Cc2ccco2)c(C(=O)Nc2ccccc2Br)n1`, the survival is 53% (inactive).

On to `Cc1ccc(NC(=O)Cn2cc(C(=O)C3CCCCC3)c3ccccc32)c(C)c1`, for which the survival is 78% (inactive).

In the case of `CN(Cc1ccccc1)c1ncnc2c1nnn2C`, the survival was 72% (inactive).

Turning to `Cc1oc(-c2ccc(C(=O)NCCCOC(C)C)cc2)nc1CS(=O)(=O)c1ccccc1`, the survival was -4% (active).

On to `CC(C)CCOc1ccccc1Cn1c(=O)sc2ccccc21`, for which the survival was 3% (active).

In the case of `Cc1sc2nc(CN(C(=O)c3cccs3)C3CCCC3)[nH]c(=O)c2c1C`, the survival was 80% (inactive).

Turning to `CN1C(=O)Cc2cc(S(=O)(=O)CCC(=O)Nc3ccc(OC(F)(F)F)cc3)ccc21`, the survival was 71% (inactive).

`Cc1cc(C)cc(NS(=O)(=O)c2ccc3[nH]cc(C(=O)NC4CCCCC4)c(=O)c3c2)c1`: the survival is 17% (active).

On to `COc1cc2c(cc1OC)C(COc1ccccc1OC)N(C(=O)COc1ccc(Cl)cc1)CC2` (configuration not stated), for which the survival is 47% (active).

On to `CC(=O)c1ccc(NC(=O)c2nc(-c3ccc(C)cc3)n3c2CCCCC3)cc1`, for which the survival was 58% (inactive).

`CSc1ccc(CNC(=O)CCn2ccc3cc(S(=O)(=O)N4CCCC4)ccc32)cc1`: the survival was 100% (inactive).

Turning to `Cc1ccc(OCC(=O)Nc2nnc(S(=O)(=O)N3CCCCCC3)s2)cc1`, the survival is 64% (inactive).

As to `COc1ccc(C(=O)NC(c2ccccc2Cl)c2cc(Cl)c3cccnc3c2O)cc1` (configuration not stated), the survival is 92% (inactive).

As for `O=C(Cn1nc(-c2ccc(Cl)cc2)c2ccccc2c1=O)Nc1cccc(C(F)(F)F)c1`, the survival is 34% (active).

Turning to `CCOC(=O)c1cc2c(=O)n3ccccc3nc2n(Cc2ccco2)c1=NC(=O)c1cccc(C)c1`, the survival was 33% (active).

In the case of `CCc1ccc(NC(=O)Cn2c(=O)n(-c3ccc(Cl)c(Cl)c3)c(=O)c3c(C)c(C)sc32)cc1`, the survival is 97% (inactive).

In the case of `CCCCN(CC)c1nc(-c2ccccc2F)nc2ccccc12`, the survival is 94% (inactive).

As for `Cc1cccc(N(CC(=O)NCc2ccccc2)S(C)(=O)=O)c1C`, the survival was 70% (inactive).

Regarding `CCOc1ccc(N(CC)C(=O)CCc2nc(-c3ccccc3F)no2)cc1`, the survival was 46% (inactive).

Regarding `CC(C)(C)OC(=O)N1CCC(c2c(C(=O)NCCN3CCC(Cc4ccccc4)CC3)cnn2-c2ccc(F)cc2)CC1`, the survival was 47% (active).

As for `CCOC(=O)c1[nH]c2ccccc2c1NC(=O)c1cc(OC)cc(OC)c1`, the survival was 48% (active).

Regarding `COCCOC(=O)C1=C(C)N=C2SCCC(=O)N2C1c1ccc(OCc2ccccc2)c(OC)c1` (configuration not stated), the survival is 58% (inactive).

Regarding `COc1ccc(CNC(=O)c2ccc(NC(=O)N3CCSc4ncccc43)cc2)c(OC)c1`, the survival was 81% (inactive).

Consider `COc1ccc(-c2noc(CC(=O)N(C)c3cc(Cl)c(OC)cc3OC)n2)cc1`, for which the survival is 82% (inactive).

For the compound `CCOc1cc(C(=O)Nc2ccc3c(c2)n(C)c(=O)c(=O)n3C)cc(OCC)c1OCC`, the survival is 84% (inactive).

On to `COC(=O)c1c(NC(=O)c2nc(SCc3cccc(C)c3)ncc2Cl)sc2c1CCCC2`, for which the survival is 113% (inactive).

`COc1ccc(OC(=O)c2cc(-c3ccc4c(c3)OCCO4)on2)cc1`: the survival is 101% (inactive).

As for `COc1ccc(-n2nc3ccc(NC(=O)c4cccc(OCCC(C)C)c4)cc3n2)cc1`, the survival was 121% (inactive).

In the case of `N=c1n(CCN2CCCCC2)c2ccccc2n1CC(O)COc1ccccc1` (configuration not stated), the survival is 163% (inactive).

For the compound `CCc1ccc(S(=O)(=O)c2cn(C)c3cc(OC)c(OC)cc3c2=O)cc1`, the survival is 121% (inactive).

For `O=S(=O)(c1ccc(Br)cc1)N1CCOCC1`, the survival was 94% (inactive).

For the compound `CC(=O)c1ccc(NC(=O)Cn2ncc3c4ccccc4n(Cc4ccccc4)c3c2=O)cc1`, the survival is 73% (inactive).

As for `CCCCSc1nnc2n(-c3cccc(C)c3)c(=O)c3c4c(sc3n12)CCCC4`, the survival is 1% (active).

On to `CC1CCN(C(=O)Cn2c(SCC(=O)NC(C)(C)C)nc3ccccc32)CC1`, for which the survival was 92% (inactive).

In the case of `COc1ccc(-c2nn(-c3ccc(C)cc3)c3c2cnc2ccc(C)cc23)cc1OC`, the survival is 76% (inactive).

For `COc1cccc(N2CC(NC(=O)C3CC3)CC2=O)c1` (configuration not stated), the survival was 105% (inactive).

For the compound `CC(=O)Oc1ccc(Nc2nc3nonc3nc2Nc2ccccc2)cc1`, the survival was 83% (inactive).

Consider `CCc1cccc(C)c1NC(=O)CSc1nnc(CC)n2c1cc1occc12`, for which the survival is 67% (inactive).

As to `CCOc1ccccc1NC(=O)Cn1c(=O)n(Cc2ccccc2)c(=O)c2c(C)c(C)sc21`, the survival was 66% (inactive).

On to `Cc1ccccc1C(=O)NCCc1sc(-c2ccc(Cl)cc2)nc1C`, for which the survival was 100% (inactive).

For `O=C1CC(c2ccccc2)Cc2[nH]c(=O)c(C(=O)Nc3cccc(Cl)c3)cc21` (configuration not stated), the survival was 8% (active).

Take `COc1ccc(CC(=O)Nc2ccc3nc(Nc4cccc(Cl)c4)cc(C)c3c2)cc1`: the survival is 98% (inactive).

As to `COc1ccc(-c2ccc3c(N)c(C(=O)NCc4ccc(C)cc4)sc3n2)cc1`, the survival is 69% (inactive).

`Cc1c(Cl)cccc1Nc1nc(N)nc(CSc2nc3ccccc3s2)n1`: the survival is 24% (active).

As for `CC(C)(C)c1ccccc1NC(=O)CSc1nc(-c2cccs2)cc(C(F)(F)F)n1`, the survival is 23% (active).

In the case of `O=C(NCCc1ccccc1Cl)c1ccc2c(c1)nc1n2CCCCC1`, the survival is 80% (inactive).

`Cc1ccc(C)c(NC(=O)Cn2cc(S(=O)(=O)N3CCCC3)c(S(=O)(=O)N3CCCC3)c2)c1`: the survival is 94% (inactive).

For the compound `COc1cccc(C(=O)NCC(C)C)c1`, the survival was 81% (inactive).

In the case of `Cc1oc(-c2ccccc2)nc1C(=O)O`, the survival is 72% (inactive).

Turning to `O=C(CSc1cn(CC(=O)N2CCCCC2)c2ccccc12)NCc1ccccc1Cl`, the survival was 74% (inactive).

In the case of `COc1ccc(-n2c(SCC(=O)NC3CCCCC3)nc3c([nH]c4ccccc43)c2=O)cc1`, the survival was 37% (active).

Regarding `COc1cccc(-c2cn3c(n2)sc2cc(C(=O)NCc4cccs4)ccc23)c1`, the survival was 57% (inactive).

For `O=C(NCc1ccccc1)c1cnc2sc(N3CCCC3)nn2c1=O`, the survival is 77% (inactive).

`CCCC(=O)N(c1ccc2oc3c(c2c1)CCCC3)S(=O)(=O)c1cc(C)ccc1C`: the survival is 35% (active).

`N#Cc1ccc(-c2cccs2)nc1SCC(=O)Nc1cccc(C(F)(F)F)c1`: the survival was 48% (inactive).

For the compound `CCc1ccc(CNC(=O)c2cccc(-n3cnc4cccnc43)c2C)cc1`, the survival is 88% (inactive).

`CCOC(=O)c1c(Nc2ccc(OCC)cc2)nnc(-c2ccccc2)c1-c1ccccc1`: the survival is -2% (active).

The values are drawn from PubChem BioAssay AID463173 (ICCB-Longwood Screening Facility, Harvard Medical School, 2010).
